Here are results for 8 compounds from PubChem BioAssay (Tox21).

Assay [1] can be described thus: qHTS assay to identify small molecule antagonists of the thyroid receptor (TR) signaling pathway (AID 743065). Note: series mostly up to about 70 µM; nearly all actives have a fitted effect of over 55% in size. The method in brief: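 Antagonism measured as loss of luciferase signal in GH3 cells stably carrying a TRE-luciferase reporter, co-treated with compound and T3 (1 nM final) for 23.5 h at 37 C. Viability was read in the same well by CellTiter-Fluor.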
On the technique in general: In qHTS, concentration-response curves come from the screen itself.

Assay [2] relates to thyroid hormone receptor (rat, GH3 cells). As to the kind of experiment: qHTS assay to identify small molecule agonists of the thyroid receptor (TR) signaling pathway (AID 743066; calls by dose curve).
Assay [3] has as its target Estrogen receptor (Homo sapiens) (UniProt P03372). As to the kind of experiment: qHTS assay to identify small molecule antagonists of the estrogen receptor alpha (ER-alpha) signaling pathway (AID 743069; active = well fitted curve in the direction sought with a large enough effect in the signal ratio in the repeat runs, not every such curve was filed as active; the % refers to the signal ratio). The essentials: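 Compound effects are measured against 17beta-estradiol stimulation in HEK293 cells with a UAS-controlled beta-lactamase reporter for ER-alpha. Exposure lasts 18 hr at 37C; LiveBLAzer B/G FRET substrate follows for 2 hr at room temperature.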

Assay [4] in a line: qHTS assay to identify small molecule antagonists of the estrogen receptor alpha (ER-alpha) signaling pathway - cell viability counter screen (AID 743074; calls by dose curve;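 note: HEK293 cells carrying ER-alpha-UAS-bla reporter stimulated with 17beta-estradiol; nearly all actives have a fitted effect of over 45% in size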).
In assay [5] the target is Estrogen receptor (Homo sapiens) (UniProt P03372). As to the kind of experiment: qHTS assay to identify small molecule agonists of the estrogen receptor alpha (ER-alpha) signaling pathway (AID 743075; calls by dose curve).
Assay [6] shares this target. The assay is described as follows: qHTS assay to identify small molecule agonists of the estrogen receptor alpha (ER-alpha) signaling pathway using the BG1 cell line (AID 743079). Note: nearly all actives have a fitted effect of over 20% in size.
A short description of assay [7]: qHTS assay to identify small molecule antagonists of the estrogen receptor alpha (ER-alpha) signaling pathway using the BG1 cell line (AID 743080; calls by dose curve;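 note: BG1 cells stimulated with 17beta-estradiol alongside compound; series mostly up to about 70 µM; nearly all actives have a fitted effect of over 25% in size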). The method in brief: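 Luminescence from a 4×ERE-luciferase reporter in BG1-Luc-4E2 cells served as read-out. Cells, pre-cultured 5 days in stripped-serum phenol-red-free medium, were exposed to compound with 17beta-estradiol co-stimulation for 21.5 h at 37 C.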

Assay [8] can be described thus: qHTS assay to identify small molecule antagonists of the estrogen receptor alpha (ER-alpha) signaling pathway using the BG1 cell line - cell viability counter screen (AID 743081).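 Note: compound given together with 17beta-estradiol as the ER stimulus; series mostly up to about 70 µM; nearly all actives have a fitted effect of over 45% in size.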
Assay [9] concerns the target Aromatase (Homo sapiens) (UniProt P11511). The assay is described as follows: qHTS assay to identify aromatase inhibitors (AID 743083). Note: series mostly up to about 70 µM; nearly all actives have a fitted effect of over 55% in size.
Assay [10] is described as follows: qHTS assay to identify aromatase inhibitors - cell viability counter screen (AID 743084).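 Note: cells stimulated with testosterone during compound exposure; nearly all actives have a fitted effect of over 55% in size.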
Assay [11] is described as follows: qHTS assay to identify small molecule that activate the aryl hydrocarbon receptor (AhR) signaling pathway - cell viability counter screen (AID 743086).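 Note: HepG2 liver cells carrying the AhR DRE luciferase reporter; series mostly up to about 70 µM; nearly all actives have a fitted effect of over 45% in size.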 The method in brief:
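Cytotoxicity counter screen: CellTiter-Fluor signal (30 min, 37 C) in 4000 HepG2 cells/well carrying the DRE-luciferase reporter, following 24 h compound exposure at 37 C.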

In assay [12] the target is Peroxisome proliferator-activated receptor gamma (Homo sapiens) (UniProt P37231). As to the kind of experiment: qHTS assay to identify small molecule agonists of the peroxisome proliferator-activated receptor gamma (PPARg) signaling pathway (AID 743094; active = well fitted activation curve with a large enough effect in the signal ratio in the repeat runs, not every such curve was filed as active; the % refers to the signal ratio). The essentials: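 GeneBLAzer PPARg UAS-bla HEK293H cells carrying a stably integrated beta-lactamase reporter were pre-incubated 5 h at 37C, then exposed to compounds in DMSO for 17 h at 37C; LiveBLAzer B/G FRET substrate was added for 1 h at room temperature and fluorescence read.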

Assay [13] shares this target. As to the kind of experiment: qHTS assay to identify small molecule antagonists of the peroxisome proliferator-activated receptor gamma (PPARg) signaling pathway (AID 743191; calls by dose curve; note: series mostly up to about 63 µM; nearly all actives have a fitted effect of over 30% in size). The essentials:
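Beta-lactamase reporter under UAS control in HEK293H PPARg-bla cells; compound treatment 17 h at 37C. Read-out: fluorescence intensity after 1 h room-temperature incubation with LiveBLAzer B/G FRET substrate.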

Assay [14] in a line: qHTS assay to identify small molecule antagonists of the peroxisome proliferator-activated receptor gamma (PPARg) signaling pathway - cell viability counter screen (AID 743194). Note: nearly all actives have a fitted effect of over 55% in size. The method in brief: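 Viability was measured as CellTiter-Glo luminescence in GeneBLAzer PPARg UAS-bla HEK293H cells. These cells had been exposed 17 h at 37 C to compounds together with rosiglitazone at 50 nM final, with the beta-lactamase readout taken in the same wells.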

The nature of assay [15]: qHTS assay for small molecule activators of the heat shock response signaling pathway - cell viability counter screen (AID 743209). Note: nearly all actives have a fitted effect of over 50% in size. The method in brief: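 CellSensor HSE-bla HeLa cells, plated overnight at 37 C/5% CO2, were exposed to compounds in DMSO for 5 h at 37 C. Viability was then read in the same wells by CellTiter-Glo luminescence after 30 min at room temperature.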

A short description of assay [16]: qHTS assay for small molecule activators of the heat shock response signaling pathway (AID 743210; active = well fitted activation curve with a large enough effect in the signal ratio in the repeat runs, with a control signal flat, not every such curve was filed as active; the % refers to the signal ratio;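 note: HeLa cells with beta-lactamase reporter driven by heat shock elements; series mostly up to about 63 µM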). The method in brief:
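In HSE-bla HeLa cells, 5 h compound incubation (37 C) precedes addition of LiveBLAzer B/G substrate; after 2.5 h at room temperature, fluorescence intensity indicates reporter induction.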

Assay [17] addresses Aryl hydrocarbon receptor (Homo sapiens) (UniProt P35869). The assay is described as follows: qHTS assay to identify small molecule that activate the aryl hydrocarbon receptor (AhR) signaling pathway (AID 743085).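 Note: HG2L7.5c1 human HepG2 liver cells with stably integrated DRE-driven firefly reporter; series mostly up to about 70 µM; nearly all actives have a fitted effect of over 15% in size.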 The method in brief:
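Luminescence read-out: ONE-Glo reagent, 30 min at room temperature, in HG2L7.5c1 HepG2 reporter cells treated 24 h at 37C. Viability was measured beforehand by CellTiter-Fluor fluorescence after 30 min at 37C.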

Assay [18] can be described thus: qHTS assay for small molecule agonists of the antioxidant response element (ARE) signaling pathway - cell viability counter screen (AID 743203; calls by dose curve; note: nearly all actives have a fitted effect of over 55% in size). The method in brief: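 CellSensor ARE-bla HepG2 cells, 2,000 per well, rested 5 hrs at 37C/5% CO2, then exposed to compound in DMSO for 16 hrs; viability read as CellTiter-Glo luminescence after 30 min at room temperature, in the reporter wells.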

Assay [19] can be described thus: qHTS assay to identify small molecule antagonists of the thyroid receptor (TR) signaling pathway - cell viability counter screen (AID 743064). Note: nearly all actives have a fitted effect of over 50% in size. The essentials:
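GH3.TRE-Luc cells, 4 h pre-plating; cpd + T3 1 nM final; 37 °C 23.5 h; CellTiter-Fluor 30 min; fluorescence read.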

The nature of assay [20]: qHTS assay for small molecule agonists of the antioxidant response element (ARE) signaling pathway (AID 743202; active = well fitted activation curve with a large enough effect in the signal ratio in the repeat runs, not every such curve was filed as active; the % refers to the signal ratio; note: potency is the fitted concentration of half-maximal effect). The essentials:
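An ARE-responsive beta-lactamase gene stably integrated in HepG2 cells serves as reporter. After 5 h plating and 16 h compound incubation at 37 C, fluorescence of the B/G FRET substrate was measured.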

Molecules are shown by their SMILES. Results filed as inconclusive are left out. Calls of active or inactive are those of the source. Unless noted, calls come from the whole dose curve; as a rule, active = well fitted curve in the direction sought with a large enough effect in the repeat runs; inconclusive = weak or mixed curves; inactive = no such curve, though single readings can be large; an effect the other way counts as inactive or inconclusive.

Aromatase (Homo sapiens), sequence (P11511 whole entry, looked up): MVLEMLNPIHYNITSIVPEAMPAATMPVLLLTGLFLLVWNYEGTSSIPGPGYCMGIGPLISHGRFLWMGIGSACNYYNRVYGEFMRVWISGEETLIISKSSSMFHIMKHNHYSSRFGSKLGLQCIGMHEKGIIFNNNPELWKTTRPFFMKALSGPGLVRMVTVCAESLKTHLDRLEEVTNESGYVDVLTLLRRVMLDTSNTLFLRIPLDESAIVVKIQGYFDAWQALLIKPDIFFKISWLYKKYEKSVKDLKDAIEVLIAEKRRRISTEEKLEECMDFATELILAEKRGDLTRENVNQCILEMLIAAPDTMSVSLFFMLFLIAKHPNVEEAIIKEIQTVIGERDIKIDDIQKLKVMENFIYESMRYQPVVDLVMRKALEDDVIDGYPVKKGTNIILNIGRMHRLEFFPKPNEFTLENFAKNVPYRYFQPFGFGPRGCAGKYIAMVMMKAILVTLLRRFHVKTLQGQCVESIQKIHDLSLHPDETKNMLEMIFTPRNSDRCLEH
Aryl hydrocarbon receptor (Homo sapiens), sequence (P35869 whole entry, looked up): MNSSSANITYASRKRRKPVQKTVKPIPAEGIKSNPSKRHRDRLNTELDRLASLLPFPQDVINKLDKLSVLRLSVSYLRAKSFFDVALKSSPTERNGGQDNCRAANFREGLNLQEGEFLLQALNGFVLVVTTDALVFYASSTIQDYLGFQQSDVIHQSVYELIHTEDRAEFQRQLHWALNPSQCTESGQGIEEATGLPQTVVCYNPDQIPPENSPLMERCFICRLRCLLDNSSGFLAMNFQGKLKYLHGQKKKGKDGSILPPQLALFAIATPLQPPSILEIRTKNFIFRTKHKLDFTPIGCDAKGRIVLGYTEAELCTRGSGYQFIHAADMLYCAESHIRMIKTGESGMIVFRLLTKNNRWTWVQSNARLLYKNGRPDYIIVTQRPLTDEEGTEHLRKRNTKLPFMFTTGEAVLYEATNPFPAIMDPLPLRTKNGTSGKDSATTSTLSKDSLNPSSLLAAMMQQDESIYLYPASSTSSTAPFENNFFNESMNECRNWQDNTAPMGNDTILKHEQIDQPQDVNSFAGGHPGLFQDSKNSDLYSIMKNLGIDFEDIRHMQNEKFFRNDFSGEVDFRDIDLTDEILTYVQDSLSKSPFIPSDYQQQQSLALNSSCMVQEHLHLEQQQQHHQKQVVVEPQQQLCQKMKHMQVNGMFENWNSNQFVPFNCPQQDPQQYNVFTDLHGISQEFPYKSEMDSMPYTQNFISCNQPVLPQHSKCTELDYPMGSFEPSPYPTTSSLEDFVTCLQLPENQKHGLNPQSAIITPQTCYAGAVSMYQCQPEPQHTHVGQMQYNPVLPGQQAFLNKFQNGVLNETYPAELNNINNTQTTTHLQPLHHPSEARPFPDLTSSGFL
Peroxisome proliferator-activated receptor gamma (Homo sapiens), sequence (P37231 whole entry, looked up): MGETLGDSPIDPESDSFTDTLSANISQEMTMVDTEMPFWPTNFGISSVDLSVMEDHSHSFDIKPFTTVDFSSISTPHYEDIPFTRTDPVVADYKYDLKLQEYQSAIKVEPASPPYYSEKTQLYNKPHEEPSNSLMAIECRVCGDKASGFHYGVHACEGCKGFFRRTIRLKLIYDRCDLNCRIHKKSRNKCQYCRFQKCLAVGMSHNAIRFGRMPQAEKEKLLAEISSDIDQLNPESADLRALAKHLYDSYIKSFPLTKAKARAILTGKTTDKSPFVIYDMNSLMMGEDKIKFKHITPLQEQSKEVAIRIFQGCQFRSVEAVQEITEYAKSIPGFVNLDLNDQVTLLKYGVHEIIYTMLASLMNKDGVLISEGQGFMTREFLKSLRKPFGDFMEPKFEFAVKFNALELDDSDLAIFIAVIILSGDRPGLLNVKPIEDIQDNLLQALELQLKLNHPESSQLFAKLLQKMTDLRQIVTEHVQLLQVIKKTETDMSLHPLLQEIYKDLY
Estrogen receptor (Homo sapiens), sequence (P03372 whole entry, looked up): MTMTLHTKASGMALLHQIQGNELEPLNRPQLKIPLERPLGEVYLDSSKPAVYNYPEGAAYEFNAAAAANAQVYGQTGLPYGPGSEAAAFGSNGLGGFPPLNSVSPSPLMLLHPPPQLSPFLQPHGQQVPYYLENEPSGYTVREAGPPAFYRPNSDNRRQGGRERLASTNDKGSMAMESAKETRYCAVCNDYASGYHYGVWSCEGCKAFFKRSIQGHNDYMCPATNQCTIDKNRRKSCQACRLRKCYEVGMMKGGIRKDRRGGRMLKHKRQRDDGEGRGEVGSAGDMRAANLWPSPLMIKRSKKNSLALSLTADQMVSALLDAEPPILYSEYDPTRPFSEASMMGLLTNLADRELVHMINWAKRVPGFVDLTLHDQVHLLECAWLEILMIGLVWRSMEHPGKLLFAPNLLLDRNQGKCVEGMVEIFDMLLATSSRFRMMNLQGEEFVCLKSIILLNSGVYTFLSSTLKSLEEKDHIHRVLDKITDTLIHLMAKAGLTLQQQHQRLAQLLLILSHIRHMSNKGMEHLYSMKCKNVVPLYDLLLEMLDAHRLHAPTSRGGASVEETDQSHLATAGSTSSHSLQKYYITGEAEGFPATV

For the compound `CC(C)CCCCCOC(=O)CCS`, the Potency entry in assay [1], in [3], in [4], in assay [5], in [6] and in assay [7] was “inactive” each time. Moreover, the Potency result in assay [8], in assay [9], in assay [10], in [11], in assay [12] and in assay [13] was “inactive” in each case. Moreover, the Potency result in [14], in [15] and in assay [16] was “inactive” each time. For the same compound, in [2], the outcome was inactive.
For the compound `OC[C@@H](O)[C@@H](O)CO`, the Potency result in assay [1], in assay [3], in assay [4], in assay [5], in assay [6] and in assay [7] was “inactive” throughout. Also, the Potency result in assay [8], in assay [9], in [10], in assay [11], in assay [14] and in assay [15] was “inactive” in each case. Besides, the Potency result in [16] is “inactive”. For the same compound, the compound was classed as inactive in assay [2].
On to `OC1CCCc2ccccc21` (stereo unspecified), for which the Potency result in assay [1], in [3], in assay [4], in assay [5], in assay [6] and in [7] was “inactive” each time. Also, the Potency result in assay [8], in [9], in assay [10], in [17], in assay [12] and in assay [14] was “inactive” throughout. Besides, the Potency result in assay [18], in [15] and in assay [16] was “inactive” throughout. The compound was classed as inactive in assay [2].
With `CCCCCCCCCCOC(=O)c1ccccc1C(=O)OCCCCCCCC`, the Potency entry in assay [1], in assay [3], in assay [4], in assay [5], in [6] and in [7] was “inactive” each time. In addition, the Potency result in assay [8], in assay [9], in assay [10], in assay [17], in assay [14] and in assay [18] was “inactive” in each case. The Potency entry in [15] and in [16] was “inactive” each time. Further, the outcome in [2] was inactive.
For the compound `CCC(=O)OC(=O)CC`, the Potency entry in [1], in assay [3], in assay [4], in [5], in [6] and in [7] was “inactive” each time. Also, the Potency entry in assay [8], in assay [9], in [10], in assay [17], in assay [11] and in [12] was “inactive” in each case. Besides, the Potency result in [14], in assay [18], in assay [15] and in assay [16] was “inactive” each time. In [2], the compound was classed as inactive.
Regarding `Oc1cc(Cl)cc(Cl)c1Cl`, the Potency entry in assay [19], in assay [5], in assay [7], in assay [10], in assay [11] and in [12] was “inactive” in each case. Further, the Potency entry in [14], in assay [18], in assay [15] and in assay [16] was “inactive” throughout. In [2], the compound was called inactive. In assay [20], the Potency was 62.6 µM (active).
With `O=C(O)c1ccc2cc(C(=O)O)ccc2c1`, the Potency result in assay [1], in assay [3], in assay [4], in assay [5], in assay [6] and in [7] was “inactive” each time. Also, the Potency entry in [8], in assay [9], in assay [10], in assay [17], in assay [11] and in assay [12] was “inactive” throughout. Besides, the Potency result in assay [13], in assay [14], in [20], in assay [18], in assay [15] and in [16] was “inactive” each time. For the same compound, the result in assay [2] was inactive.
As to `CCO[C@@H]1O[C@H](C(COCc2ccccc2)OCc2ccccc2)[C@H](OCc2ccccc2)[C@H]1O` (stereo partly specified), the Potency entry in [19], in assay [4], in assay [8], in assay [9], in assay [10] and in assay [17] was “inactive” throughout. The Potency result in assay [11], in [12], in [14], in [18], in assay [15] and in assay [16] was “inactive” throughout.
